Screening data from PubChem.
Hits are enriched below; roughly 7.8% of the tested compounds scored in any of these assays.
LASV entry inh: blocks Lassa virus binding to or entry into cells; Lassa virus pseudotype entry inhibition, cell reporter; Potency, µM (titrated, usually from 37.9 µM), usual class: inhibitors; actives 1.2% (n = 300,000); AID 540256; calls by dose curve; tested in HEK293 cells; further: nearly all actives have a fitted effect of over 50% in size
HCV inhibitor: HCV inhibition. Huh7.5.1 HCVcc-Cre infection, luciferase reporter, 44 h. Potency, µM (highest dose often 41.8 µM), actives largely listed as inhibitors. actives 3.4% (n = 340,000); active means well fitted inhibition curve with a large enough effect; inconclusive means small, poorly fitted or top-dose-only effect, or another doubt; inactive means no such curve, though single readings can be large or run the other way
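Cells seeded at 1,000/well and cultured 4 h, then compounds added followed by HCVcc-Cre virus (~0.5 moi). After 44 h further culture, luciferase substrate was added, plates held 15 min at room temperature, and luminescence read for 15 sec.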
Vaccinia Venus: vaccinia inhibition (Venus reporter); Vaccinia virus Venus reporter expression, fluorescence; Potency, µM (doses to about 36.5 µM), actives largely listed as inhibitors; actives 0.46% (n = 330,000); calls by dose curve; tested in A549 cells; further: nearly all actives have a fitted effect of over 30% in size
HCMV antiviral: inhibitors of human cytomegalovirus; HFF cells, HCMV-luciferase reporter, 72 h; stronger effect = lower value; AID 1259415; actives 4.5% (n = 410,000); activity change, negative = inhibition, % at 57.5 µM; in the data active means activity change below about -60%; inconclusive means no clear call, values can overlap the other calls; inactive means above about -39%
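Inhibition of viral replication was scored as loss of reporter luminescence in HFFs infected with HCMV-luciferase (MOI 1 PFU/cell) for 72 h; compounds tested at 2 doses, normalized to buffer and Salinomycin controls.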
MARV entry inh: inhibitors of Marburg virus binding or cell entry; Marburg virus pseudotyped entry inhibition, cell reporter; Potency, µM (series often up to 37.8 µM), usual class: inhibitors; actives 1.8% (n = 300,000); AID 540276; calls by dose curve; tested in HEK293 cells
Vaccinia mCherry: vaccinia inhibition (mCherry reporter) | Vaccinia virus mCherry reporter infection, fluorescence | Potency, µM (series often up to 36.5 µM), actives largely listed as inhibitors | actives 0.63% (n = 310,000) | AID 720579; calls by dose curve; tested in A549 cells; further: nearly all actives have a fitted effect of over 35% in size
A number is an active result; i = inactive; ? = inconclusive; nt = no result shown; + = active, no number; ! = not confirmed by another sample.

SMILES | LASV entry inh | HCV inhibitor | Vaccinia Venus | HCMV antiviral | MARV entry inh | Vaccinia mCherry
Cc1ccc2nc3c(c(Nc4ccc(C)c(C)c4)c2c1)CCC3 | ? | nt | i | ? | nt | ?
CN1CCN(c2ccc(Cl)cc2NC(=O)c2cc(=O)[nH]c3ccccc23)CC1 | nt | i | nt | -98 | nt | nt
COc1ccc(Cl)cc1NC(=O)NCCn1c(=O)oc2ccc(C)cc21 | i | nt | i | i | i | i
COc1ccc(C2c3ccc4ccccc4c3Oc3ncn(CCCO)c(=N)c32)cc1 (configuration not stated) | 11µM | i | ? | i | ? | i
Cc1ccc(Cl)cc1N1CCN(C(=O)c2cnn(C)c2C2CCN(C(=O)OC(C)(C)C)CC2)CC1 | i | nt | i | i | nt | i
CCc1ccc(NC(=O)CCNS(=O)(=O)c2ccc3c(c2)oc(=O)n3C)cc1 | i | nt | i | i | i | i
CC(C)NC(=O)C1CCN(C2CCN(C(=O)Cc3ccc4c(c3)OCO4)CC2)CC1 | i | i | i | i | i | i
Cc1cc(C(C)(C)C)c(O)c(C)c1CC1=NCCN1 | i | i | i | i | 16µM | i
O=C(NC1CCCC1)c1ccc2c(=O)n(Cc3ccccc3)c(SCc3cccc([N+](=O)[O-])c3)nc2c1 | i | nt | i | ? | nt | i
CCOC(=O)/C(=N\Nc1ccccc1[N+](=O)[O-])c1csc(N)n1 | nt | ? | ? | -64.8 | nt | i
Cc1ccc(OCCN2CCN(c3ncnc4sc(C)c(C)c34)CC2)cc1 | ? | 2.51µM | nt | -98.8 | ? | nt
Cc1c(C)n(C)c2ccc(C(=O)NCCc3ccco3)cc12 | nt | ? | nt | i | nt | nt
Cc1cccc(N2CC(c3nc4ccc(C)cc4[nH]3)CC2=O)c1 (configuration not stated) | i | nt | i | i | i | i
COc1ccc(NC(=O)c2ccc(CN(c3cc(Cl)ccc3C)S(=O)(=O)c3ccccc3)cc2)cc1OC | i | i | nt | i | 4.11µM | nt
O=C(Cn1cc(SCc2ccc(F)cc2)c2ccccc21)N1CCCC1 | ? | nt | i | i | nt | i
CN(C)C1(c2nnnn2-c2ccc(Cl)cc2)CCCCC1 | nt | i | i | i | nt | i
CCOC(=O)c1ccc(N2C(=O)c3n[nH]c(C)c3C2c2ccc(OCC)cc2)cc1 (configuration not stated) | ? | nt | i | -76 | ? | i
O=C(Nc1ccccc1F)c1ccc2c(Cl)c3c(nc2c1)CCC3 | ? | nt | i | -86 | ? | i
O=C1/C(=C\c2ccco2)SC(=S)N1Cc1ccccc1 | i | ? | i | i | i | i
COC(=O)c1sc2cc(C(F)(F)F)cnc2c1-c1cccnc1 | i | 0.562µM | nt | i | ? | nt
O=C1Cc2cc(S(=O)(=O)N3CCCCC3)cc3c2N1CCC3 | i | nt | i | i | nt | i
COc1ccc(CC(=O)Nc2cccc(/C(C)=N/NC(=O)C3(C)CC3(Br)Br)c2)cc1 (configuration not stated) | nt | 10µM | nt | i | nt | nt
Cc1cccc(N(CC(=O)Nc2ccccc2C(F)(F)F)S(=O)(=O)c2ccccc2)c1C | ? | nt | i | i | ? | i
Cc1ccc2nc(-c3ccc(C)o3)c(Nc3ccc(F)cc3)n2c1 | nt | nt | i | nt | nt | i
O=S(=O)(c1ccccc1)n1nc(-c2ccco2)nc1NCc1ccccc1 | i | nt | i | i | ? | i
SMILES | LASV entry inh | HCV inhibitor | Vaccinia Venus | HCMV antiviral | MARV entry inh | Vaccinia mCherry
Cc1ccc[n+](CC(=O)c2cc3ccccc3oc2=O)c1 | i | i | i | i | i | i
CCN(CC)CCCNc1oc(-c2cccc(Cl)c2)nc1C#N | i | ? | nt | i | 16.4µM | nt
CN1CCc2c(OCC(=O)N3CCCc4ccccc43)cccc2C1=O | ? | i | i | i | 3.16µM | i
Cc1nc2cccnc2n1-c1cccc(C(=O)NCc2cccc(Cl)c2)c1 | i | nt | ? | + | nt | i
N#Cc1cccc(NC(=O)CSc2nc3c(cc2C#N)N2CCC3CC2)c1 | ? | nt | i | -83 | ? | i
Cc1cc(NC(=O)CCC(=O)N(Cc2cccs2)C(C(=O)NC2CCCC2)c2ccncc2)no1 (configuration not stated) | i | i | i | i | i | i
CCN(CCN(C)C)C(=O)C1CCN(S(=O)(=O)c2c(C)noc2/C=C/c2ccccc2F)CC1 | ? | ? | ? | -99! | nt | i
CCc1cccc(C)c1NC(=S)NCCc1c(C)[nH]c2ccc(C)cc12 | ? | 35µM | ? | -72 | ? | 18µM
